D3 ag: activates the human D3 dopamine receptor; D3R DiscoveRx beta-arrestin cells, luminescence, 90 min; max activation, %; 0.58% of 410,000 active; AID 652048; in the data active = max activation above about 30%; also: 0% is about no effect
Target sequence (P35462 whole entry, looked up): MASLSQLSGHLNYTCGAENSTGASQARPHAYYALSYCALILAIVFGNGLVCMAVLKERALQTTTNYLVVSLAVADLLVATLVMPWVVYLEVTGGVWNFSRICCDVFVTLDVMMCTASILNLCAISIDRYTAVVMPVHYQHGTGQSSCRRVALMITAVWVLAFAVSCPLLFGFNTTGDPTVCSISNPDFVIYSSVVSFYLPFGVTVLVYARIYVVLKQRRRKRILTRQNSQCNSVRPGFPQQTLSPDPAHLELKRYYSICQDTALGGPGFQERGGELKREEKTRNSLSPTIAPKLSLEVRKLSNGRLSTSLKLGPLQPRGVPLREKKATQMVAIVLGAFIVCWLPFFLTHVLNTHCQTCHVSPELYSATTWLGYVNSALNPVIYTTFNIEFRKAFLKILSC
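Agonist mode: compounds and dopamine controls were applied to plated cells for 90 min at 37 degrees C after an overnight attachment at 1500 cells/well. Luminescent read-out followed 30 - 60 minutes at room temperature with DiscoveRx detection reagent.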
DRD3 antagonist: D3 dopamine receptor (human) antagonism; D3R cells, DiscoveRx beta-arrestin luminescence, antagonist mode; hits give low values; 2.5% of 360,000 active; max response, negative = inhibition, %; P35462; in the data active = max response below about -50%; inconclusive = no clear call, values can overlap the other calls; also: % is scaled to controls: 0 for no effect and ±100 for the full control effect
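Cells plated overnight at 1500 cells/well, then exposed to library compounds with dopamine controls for 90 minutes at 37 degrees C. DiscoveRx reagent added for 30–60 minutes at room temperature; luminescence read, quantitative HTS format.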
KB-3-1 cytotox: KB-3-1 parental cell cytotoxicity | KB-3-1 viability, CellTiter-Glo ATP luminescence, 72 h | Potency, µM (titrated, usually from 46.1 µM), hits mostly cytotoxic | 1.4% of 400,000 active; also: potency is read from the fitted curve at half-maximal effect; % is scaled to controls: 0 for no effect and ±100 for the full control effect; nearly all actives have a fitted effect of over 60% in size
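Screening of KB-3-1 cells (DMEM, 10% FBS, phenol-red free) ran from lowest to highest compound concentration; after 72 h at 37 °C viability was read luminescently and curves fitted.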
KB-V1 MDR tox: KB-V1 MDR subline cytotoxicity | Potency, µM (top dose mostly 46.1 µM), hits mostly cytotoxic | KB-V1 MDR cells viability, CellTiter-Glo, 72 h | AID 1347076 | 3.4% of 400,000 active; also: potency is read from the fitted curve at half-maximal effect; % is scaled to controls: 0 for no effect and ±100 for the full control effect; nearly all actives have a fitted effect of over 60% in size
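qHTS viability screen in drug-selected KB-V1 MDR cells: 72 h compound treatment at 37 degrees C, ATP luminescence end point.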
MCF10A rerep: DNA re-replication induction in MCF 10a cells; MCF 10A DNA re-replication, Hoechst nuclear intensity, 48 h; Potency, µM (series often up to 46.1 µM), without a hit: at the top dose activity, positive = re-replication, usual class: activators; 2.9% of 350,000 active; AID 624296; also: potency is read from the fitted curve at half-maximal effect; % of control where 0% means no effect; nearly all actives have a fitted effect of over 50% in size
SW480 rerep: induces DNA re-replication in SW480 colon adenocarcinoma cells. SW480 DNA re-replication, Hoechst DNA content imaging, 48 h. 1.8% of 340,000 active. Potency, µM (top dose mostly 46.1 µM), for inactives: at the highest dose re-replication activation, most hits filed as activators. AID 624297; also: potency is read from the fitted curve at half-maximal effect; % of control where 0% means no effect; nearly all actives have a fitted effect of over 55% in size
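Cells (250 per well) received 23 nL compound or DMSO by pin tool and were kept 48 hr at 37 C, 5% CO2. Nuclei were then stained with Hoechst for 40 min and scanned for DNA content.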
Active calls of the source: *; i = inactive; ? = inconclusive; / = no result given; ! = not active in a repeat. Most compounds without a hit are left out; they make up all but 8.9% or so of the library. Unless noted, calls follow the shape of the dose curve; as a rule, active = well fitted curve in the direction sought with a large enough effect; inconclusive = small, poorly fitted or top-dose-only effect, or another doubt; inactive = no such curve, though single readings can be large; an effect the other way counts as inactive or inconclusive.

SMILES	D3 ag	DRD3 antagonist	KB-3-1 cytotox	KB-V1 MDR tox	MCF10A rerep	SW480 rerep
Cc1nn(-c2ccccc2)cc1/C=N/O	-2	-12	i	i	1%	2%
COc1cc(OC)cc(C(=O)N[C@H](C(=O)OCC(=O)N2CCN(S(=O)(=O)c3ccc(C)cc3)CC2)C(C)C)c1	1	6	i	i	1%	-15%
CCOc1ccc(N(C)S(=O)(=O)c2ccc3c(c2)CCCN3C(C)=O)cc1	6	/	i	i	/	/
Cc1ccc2[nH]c3c(c2c1)CC/C(=C/c1ccccc1)C3=O	2	38	i	13µM*	?	?
CN1CCS/C1=C\C=C1/SC(=S)N(CC(=O)O)C1=O	-16	-68*	i	i	2%	0%
CCCCn1nc(NC(=O)CC)c2cc3cc(OC)ccc3nc21	4	1	i	i	26µM*	21µM*
Cc1cc(NC(=O)c2cc(-c3ccccn3)nc3c(Cl)cccc23)no1	-8	-14	/	/	?	0%
COC(=O)c1cccc(NC(=O)/C=C/c2ccc([N+](=O)[O-])cc2)c1	4	1	i	i	-2%	2%
Cc1ccc2c(=O)cc(C(=O)Nc3ccc(S(=O)(=O)N(C)c4ccccc4)cc3)oc2c1C	-10	/	i	?	/	/
CCc1ccc(S(=O)(=O)Nc2ccc(N3CCN(C)CC3)cc2)cc1	-9	-82*	i	i	27%	2%
CN(C)c1cc[n+](CC(=O)c2ccc(OC(F)F)cc2)cc1	-11	-6	18µM*	i	15%	-7%
Cc1ccc2nc(-c3ccc(NC(=S)NC(=O)C(C)C)cc3)sc2c1	-7	-19	i	i	2%	3%
CCC(=O)N1CCc2cc(S(=O)(=O)NCCN3CCCCC3CC)ccc21 (stereo not drawn)	-7	-59*	i	i	-2%	-5%
O=C1NCC(O)=C1C=NCCO	-14	-26	i	i	-8%	-6%
COc1cc2cc(C(=O)NC(C)c3cccc4ccccc34)c(N)nc2cc1OC (stereo not drawn)	7	52	i	i	/	/
CCOc1ccc(C2C(=O)N(C3CCCCCC3)CC(=O)N2CCC2=CCCCC2)cc1OC (stereo not drawn)	-14	/	/	/	/	/
O=C(CSc1nnc(SCc2ccccc2)s1)N/N=C/c1c[nH]c2ccccc12	5	2	i	i	?	-10%
Cc1cccc(N2CCN(C(=O)c3c(C)nn(Cc4ccccc4Cl)c3C)CC2)c1C	11	31	i	?	15µM*	?
COc1ccc(N2CCN(C(=O)c3ccc(CS(=O)c4cccc(Cl)c4)o3)CC2)cc1 (stereo not drawn)	1	0	?	?	/	/
Cc1nn2c(-c3ccco3)ccnc2c1-c1ccc(Cl)cc1	5	/	i	?	/	/
O=C(C[n+]1csc2ccccc21)c1ccc(O)c(O)c1	/	/	i	i	/	/
COc1ccc(C(CNC(=O)CCOc2ccccc2)N(C)C)cc1 (stereo not drawn)	-52	-76*	i	i	5%	?
CCOC(=O)N1CCN(C(=O)CNC(=O)c2nn(-c3ccc(OC)c(OC)c3)c(=O)c3ccccc23)CC1	54*	10	?	i	-9%	-2%
COc1ccc2cc3[n+](cc2c1OC)CCc1cc2c(cc1-3)OCO2	-11	0	7.3µM*!	i	-5%	-1%
COc1cc(OC)cc(-c2sc3ccc(OC)cc3c2C#CCO)c1	40*	2	i	?	25%	1%
SMILES	D3 ag	DRD3 antagonist	KB-3-1 cytotox	KB-V1 MDR tox	MCF10A rerep	SW480 rerep
O=C(COc1ccccc1Cl)Nc1cc(-c2ccccc2F)nn1-c1ccccc1	-2	/	i	?	/	/
CCCCc1nc(NCCNC(=O)c2ccco2)c(C#N)c2c1CSC(C)(C)C2	13	25	i	2.3µM*	?	?
CCCn1c(=O)c2sccc2n2c(CCCC(=O)N3CCN(c4cccc(C)c4C)CC3)nnc12	10	/	/	/	/	/
CCCCn1c(N)c(N(CC(C)C)C(=O)c2cnccn2)c(=O)[nH]c1=O	1	4	i	i	-3%	18µM*
CC1CCN(c2nc(-c3cccnc3)nc3scc(-c4ccccc4)c23)CC1	1	50	i	i	?	3%
COc1cc(OC)c(C2=NOC(C(=O)NCc3cccnc3)C2)cc1Cl (stereo not drawn)	-5	24	?	i	20%	?
CCC(=O)Oc1ccc(C/C(=N\O)c2ccc(O)cc2O)o1	56*	92	i	i	15µM*	?
O=C(Nc1ccc(OC(F)F)c(Cl)c1)C(c1ccccc1)c1ccccc1	-4	-21	?	?	2.3µM*	17%
O=C(COc1cccc2ccccc12)NNC(=O)CSCCO	-3	-50*	i	i	8%	2%
CC(NC(=O)COc1ccccc1)C(=O)N1CCN(c2ccc(F)cc2)CC1 (stereo not drawn)	6	2	i	18µM*	11%	-4%
O=C(Cc1ccccc1)N1CCNCC1	12	3	i	?	2%	-15%
Nc1nc(CN2CCN(c3ccccc3)CC2)nc(N2CCCc3ccccc32)n1	6	?	i	?	?	-1%
Cc1ccc(NC(=O)C2CCN(S(=O)(=O)c3ccc4c(c3)CCCN4C(=O)C3CCC3)CC2)cc1	0	/	i	i	/	/
CC1CCN(C(=O)c2cc3nc(-c4ccccc4)cc(-c4ccccc4)n3n2)CC1	0	25	i	i	16µM*	15%
Cc1cnc(NC(=O)c2cccc(S(=O)(=O)N3CCOCC3)c2)s1	-3	10	i	i	13%	-8%
CCCCN(CCCC)c1nc(OC)nc(-n2nnc(C(C)=O)c2C)n1	1	13	i	i	?	-3%
COc1ccc(CC(=O)NNC2=Nc3cccc4cccc2c34)cc1	-22	-79*	i	i	21µM*	16µM*
c1ccc(-c2csc(CN3CCCCC3)n2)cc1	-17	-50*	i	i	1%	2%
COC(=O)c1sc(-c2ccc(C(C)(C)C)cc2)cc1NC(=O)CSCC(=O)O	6	6	i	?	15µM*	-18%
Cc1ccc(OCC(O)CN2CCN(c3ccc(C)cc3)CC2)cc1 (stereo not drawn)	-21	-88*	i	i	0.82µM*	-21%
CC(C)Nc1ncnc2[nH]ncc12	0	-11	i	?	0%	-8%
Nc1c(Cl)cc(N=Nc2ccccc2)cc1Cl	10	7	i	i	23µM*	21%
O=c1c2ccccc2sn1-c1ccc(F)cc1	-23	-54*	i	i	?	?
